# Screening results: PubChem BioAssay, several laboratories
# HSV replic up – HSV replication enhancement. HSV replication augmentation in cells, fold increase. maximum fold increase. 220,000 compounds, 0.005% hits; in the data active means maximum fold increase above about 1.5; tested in PC3 cells
# H9c2 protect – modulators protecting cardiomyocytes from myocardial damage | H9c2 cardiomyocytes, H2O2 injury protection, ATPLite, 2 h | AID 588492 | 360,000 compounds, 0.63% hits | protection from H2O2 cell death, % at 20 µM;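 active means compounds giving at least 50% protection of heart cells from peroxide-induced death in the single-dose screen, raw or plate-pattern-corrected value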;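 further: 0% = DMSO wells with peroxide and 100% = DMSO wells without peroxide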
# pCIP destab – p/CIP protein destabilization | F442A p/CIP-EGFP cells, EGFP fluorescence, 16 h | 290,000 compounds, 0.01% hits | Q05BA5 | decrease of EGFP signal, % at 10 µM;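 active means EGFP signal decrease of at least 30% at 10 µM or well 3 SD below plate mean, unless failing retest; inactive means the rest, including hits failing retest or dose response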
# V-ATPase pH – alters yeast V-ATPase proton transport; 350,000 compounds, 0.37% hits; response, % at 10 µM; S. cerevisiae, pHLuorin cytosolic pH fluorescence; in the data active means response mostly above about 7.3%, no sharp cut-off; inactive means mostly below about 5.4%; further: actives read high
# Yeast superoxide – lowers age-related superoxide in aged yeast cells; 330,000 compounds, 0.18% hits; AID 2690; S. cerevisiae aged cells, superoxide DHE fluorescence; active compounds read low; superoxide response (% of plate mean), % at 10 µM;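 active means superoxide response under a set limit, about three screen SD below normal, cut at about 65% in these data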;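 further: yeast aged for seven days with compound at 30 °C before DHE staining; 100% = average MFI of all compound-treated wells on the plate with controls excluded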
# MIN6 prolif-1 – MIN6 beta-cell proliferation induction. MIN6 cells proliferation, ATPlite luminescence, 48 h; cells starved in 0.2% serum; 100% = growth in 10% serum. 330,000 compounds, 0.29% hits. proliferation, % at 10 µM. AID 2380;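 active means compounds whose signal lies at least 3.5 SD above the mean of all wells on their plate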;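 further: 0% = DMSO-treated cells in low-serum medium and 100% = 10% serum control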
# MIN6 prolif-2 – confirmation of inducers of beta-cell replication in MIN6 cells | shares compounds with MIN6 prolif-1 | MIN6 beta-cell proliferation, ATPlite luminescence, 48 h; cells kept in 0.2% serum; scaled between 0.2% and 10% serum | proliferation increase, % at 50 µM | 920 tested, under 10 active | AID 463095;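 active means proliferation increase above 40% at any of the four tested concentrations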
# Starred values were filed as active, the others as inactive; i = inactive; . = not tested or not shown. Shown are actives, neighbours in structure and some others; about 1.4% of the full set was active somewhere.
SMILES,HSV replic up,H9c2 protect,pCIP destab,V-ATPase pH,Yeast superoxide,MIN6 prolif-1,MIN6 prolif-2
Cc1c(N=Nc2ccc(O)cc2)c(=O)n(-c2ccccc2)n1C,i,7.6,0.5,-1.6,112.2,-0.2,.
CC1CCCC(NC(=O)C2c3ccccc3C(=O)N2Cc2cccs2)C1C (configuration not stated),i,1.1,-8.6,-2.1,120.0,0.0*,-6.3
Cc1cc(C)c(C#N)c(SCc2ccc(C#N)cc2)n1,i,-4.2,1.3,0.8,153.3,11.5*,-1.5
Cc1cc(C)c2c(=O)cc(C(=O)NCc3ccccc3)oc2c1,.,8.6,-0.2,-3.9,101.1,-1.9,.
O=S(=O)(c1ccc(F)cc1)N1CCN(CC(O)COCc2ccccc2)CC1 (configuration not stated),.,9.6,.,-1.2,.,.,.
CC1CC(C)CN(C(=O)c2ccc(S(=O)(=O)N3CCCCC3)cc2)C1 (configuration not stated),.,-4.4,7.9,-1.4,100.8,-2.6,.
CN(c1nc2nonc2nc1NC1CC1)C1CCOC1 (configuration not stated),i,6.4,-1.0,-2.2,96.0,7.6*,-1.3
COc1ccc(C2NN=C(c3ccc(C)cc3)S2)cc1 (configuration not stated),.,-18.5,-2.4,-0.1,106.9,.,.
CCN(CC)CCCNc1nc2ccccc2c2[nH]c3ccc(OC)cc3c12,.,-11.2,.,0.2,.,.,.
O=C(NC1CCCC1)C(c1ccncc1)N(C(=O)c1csnn1)c1ccc(F)c(Cl)c1 (configuration not stated),.,-4.8,-6.0,4.8,91.9,5.9*,-0.2
CCN1CCN(c2sc(S(C)(=O)=O)nc2S(=O)(=O)c2ccc(C)cc2)CC1,.,2.2,-2.4,-0.7,128.5,16.2*,-3.0
CCN(C(=O)c1cc2c(=O)n3ccccc3nc2s1)C1CCCCC1,.,4.5,-16.6,2.3,109.5,6.9*,-3.6
COc1cccc(-c2cnc3c(NC=O)cc(-c4ccccc4)cn23)c1,.,5.9,.,.,.,.,.
CN1CCN(S(=O)(=O)c2cccc(C(=O)N(C)CC(=O)Nc3ccc(Cl)c(Cl)c3)c2)CC1,.,-15.8,.,1.2,.,.,.
CCc1nc(CN2CCN(Cc3ccc(F)c(F)c3)C(CCO)C2)c(C)[nH]1 (configuration not stated),i,-4.2,-1.6,0.4,90.0,8.6*,-1.2
Cc1ccc(C)c(N(C(=O)c2ccco2)C(C(=O)NC2CCCC2)c2ccco2)c1 (configuration not stated),.,5.5,7.4,-1.5,100.4,5.7*,-5.8
CC(NCc1ccccc1)C1COc2ccccc2O1 (configuration not stated),i,11.5,-16.4,0.2,94.0,5.5*,-0.2
COc1ccc(OCc2nnc(SC(C)C(=O)Nc3nccs3)n2-c2ccccc2)cc1 (configuration not stated),i,-4.4,-17.3,3.6,98.3,-2.0,.
COc1ccccc1NC(=O)NC1(C(=O)NCC2CCCO2)CCCCC1 (configuration not stated),.,-4.1,1.2,4.6,103.0,0.0,.
COc1cc2[nH]c(=O)n(CCCCCC(=O)N3CC=C(c4ccccc4)CC3)c(=O)c2cc1OC,i,31.4,-8.3,-0.1,104.9,-1.8,.
CCCCCOC(=O)Cn1c(N2CCCCCC2)nc2c1c(=O)[nH]c(=O)n2C,i,2.9,-5.0,0.8,101.1,9.2*,-5.0
COc1ccc(S(=O)(=O)N2CCN(C(=O)Cc3cccs3)CC2)cc1,i,5.7,-6.1,-0.2,113.8,-1.0,.
C=CCOc1ccc(-c2nc3c(c(=O)[nH]c(=O)n3CCCC)n2C)cc1OC,i,1.2,-13.0,-2.2,104.5,11.8*,1.8
O=C(NC1CCN(Cc2ccc(Cl)c(Cl)c2)CC1)c1ccccc1,.,-7.7,-8.3,5.5,92.1,0.3,.
Cn1cnc(S(=O)(=O)N2CCCCC2c2cc(C(=O)Nc3cccc(C#N)c3)no2)c1 (configuration not stated),.,7.5,.,.,.,.,.
SMILES,HSV replic up,H9c2 protect,pCIP destab,V-ATPase pH,Yeast superoxide,MIN6 prolif-1,MIN6 prolif-2
CC(C)c1cc(=O)[nH]c(N2CCN(Cc3ccc4c(c3)OCO4)CC2)n1,.,-7.3,-3.6,-3.7,88.9,8.7*,-1.8
CC1CCCN(CCCNC(=O)c2nn(C)c3c2CS(=O)(=O)c2ccccc2-3)C1 (configuration not stated),.,10.6,-8.9,-2.3,94.5,7.0*,0.3
CC(=O)Nc1nnc(CCS(=O)(=O)c2ccc(Cl)cc2)s1,i,5.4,16.7,-0.9,.,.,.
CC(C)n1c(SCc2ccc(Cl)cc2)nc2c1c(=O)[nH]c(=O)n2C,i,-14.6,-10.3,-2.6,95.8,5.6*,-5.8
CCn1c(CNC(=O)c2ccccc2OC)nnc1SCC(=O)c1ccc(F)cc1,.,-5.1,-10.8,-0.1,109.7,5.8*,2.0
Cc1cc(NS(=O)(=O)c2ccc(NC(=O)CSc3nnc(-c4ccco4)n3C)cc2)nc(C)n1,i,5.3,5.3,-3.3,130.5,5.8*,1.6
CCCCC(=O)Nc1ccccc1C#N,i,2.5,0.6,1.7,97.6,5.8*,-0.9
CCCC(=O)Nc1cccc(C(=O)Nc2ccccc2OCC)c1,i,.,-25.3,.,92.6,-4.0,.
COc1ccc(-c2cc(NC=O)c3ncc(-c4cccc(C(F)(F)F)c4)n3c2)cc1OC,.,17.4,.,.,.,.,.
COc1cc2c(cc1OC)/C(=C/C(=O)c1ccc([N+](=O)[O-])c(C)c1)NCC2,.,-0.4,-6.2,2.5,.,11.5*,2.2
Cc1ccc(NC(=O)CCCn2nc(C)c3c(C)n(-c4ccccc4)nc3c2=O)c(Cl)c1,.,2.0,-4.5,-1.9,107.1,-4.7,.
Cn1c(=O)[nH]c(=O)c2c1nc1n2CCCN1CCc1ccccc1,i,0.9,3.2,-7.9,95.5,7.2*,2.7
COc1cccc(C(=O)/C=C2\NCCc3cc(OC)c(OC)cc32)c1,.,22.1,-8.5,1.5,99.5,15.6*,-4.1
COc1ccc(C(=O)N=C2SC3CS(=O)(=O)CC3N2c2ccc(N(C)C)cc2)cc1OC (configuration not stated),.,1.3,-8.4,-0.8,90.8,14.2*,3.1
CN(Cc1cccs1)C(=O)COc1cccc2c1OC(C)(C)C2,.,1.5,.,10.5,102.1,9.9*,-1.0
C[C@]12c3[nH]c4ccccc4c3CCN1C(=O)C(CC(=O)NCCCn1ccnc1)C[C@@H]2C(=O)N1CCCCC1 (some centres not stated),.,3.1,.,-1.8,111.8,-2.7,.
O=Cc1ccc(F)c([B-](F)(F)F)c1,.,3.9,.,1.1,.,.,.
COc1ccccc1N(C)S(=O)(=O)c1ccc(C(=O)Nc2cccc(S(=O)(=O)N3CCOCC3)c2)cc1,.,-4.1,.,-2.2,.,.,.
COc1ccc(NC(=O)C2Cc3c(-c4cccc(NC(C)=O)c4)ccnc3O2)cc1 (configuration not stated),.,13.1,.,.,.,.,.
O=C(COc1ncnc2ccccc12)c1ccc(Cl)cc1,i,7.9,8.5,-0.8,105.9,-1.5,.
Fc1ccc(CCNC(=S)Nc2ccc(F)c(Cl)c2)cc1,i,-3.3,0.6,3.5,106.4,-7.3,.
